The results in this text go back to PubChem BioAssay.

Experiment [1] can be described thus: anti-His antibody binders, primary screen, artefact control for SMM control protein annotation, biochemical, small-molecule microarray, 635 nm fluorescence (AID 1128).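 Note: score merges feature fluorescence with signal-to-noise for each printed compound spot.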 The note with it: anti-His Alexa647 antibody binding, higher = more signal.
For experiment [2], the system named is Human papillomavirus type 1a E7 protein (residues 1-88). Nature of the experiment: HPV1a E7 small-molecule binders, primary screen, biochemical, small-molecule microarray, residues 1-88, 635 nm (AID 1129). The note with it: small-molecule microarray binding, fluorescence 635 nm; higher = more signal.
Experiment [3] has as its target Focal adhesion kinase 1 (Homo sapiens) (UniProt Q05397). Nature of the experiment: small-molecule microarray binders of FAK, primary screen, biochemical, 635/667 nm fluorescence, BSA, DTT (AID 1130).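 Note: composite of spot emission at 667 nm and signal to noise over triplicate slides.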 The note with it: PTK2 binding, 635 nm fluorescence, higher = more signal.
Experiment [4] deals with Fibrinogen (Alexa647-labelled). Nature of the experiment: fibrinogen binders on compound microarrays, profiling panel, artefact control for SMM control-protein annotation, biochemical, small-molecule microarray, 635/667 nm fluorescence (AID 1131).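 Note: z-score merges 667 nm fluorescence with per-spot signal-to-noise over triplicate slides.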 The note with it: fibrinogen-A647 binding fluorescence, higher = more signal.
The target in experiment [5] is Follistatin (Homo sapiens) (UniProt P19883). Nature of the experiment: follistatin binders on small-molecule microarrays, primary screen, biochemical, small-molecule microarray, 635/667 nm fluorescence (AID 1132). The note with it: FST binding, 635 nm fluorescence, higher = more signal.
Follistatin (Homo sapiens), sequence (P19883 whole entry, looked up): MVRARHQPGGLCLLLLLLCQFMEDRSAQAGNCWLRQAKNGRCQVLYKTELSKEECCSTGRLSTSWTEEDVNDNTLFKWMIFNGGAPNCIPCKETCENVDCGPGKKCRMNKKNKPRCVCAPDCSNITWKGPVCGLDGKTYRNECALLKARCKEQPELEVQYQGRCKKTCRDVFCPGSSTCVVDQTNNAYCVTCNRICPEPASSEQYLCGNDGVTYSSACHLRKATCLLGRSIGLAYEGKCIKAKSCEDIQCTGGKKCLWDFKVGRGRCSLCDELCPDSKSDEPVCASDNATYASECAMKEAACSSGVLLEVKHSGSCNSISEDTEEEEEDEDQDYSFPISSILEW
Experiment [6] addresses Fibroblast growth factor 2 (Homo sapiens) (UniProt P09038). Nature of the experiment: FGF2 binders on small-molecule microarrays, primary screen, biochemical, small-molecule microarray, 635/667 nm fluorescence (AID 1133). The note with it: small-molecule microarray binding, FGF2, fluorescence 635/667; higher = more signal.
Experiment [7] in a line: mitochondrial membrane potential change in A549 cells, profiling panel, cell-based, JC-1 fluorescence, basal, 24 h, 100 nL (AID 1138).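 Note: A549 lung adenocarcinoma cells under basal conditions with no added stimulus; test concentration not given here.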 The note with it: higher = more signal.
Another experiment deals with Lefty1. Nature of the experiment: Lefty1 binders on small-molecule microarrays, primary screen, biochemical, small-molecule microarray, 635/667 nm fluorescence (AID 1139). The note with it: small-molecule microarray binding, fluorescence 635/667; higher = more signal.
Experiment [8] deals with wheat germ agglutinin (Triticum aestivum), Alexa647-labelled. Nature of the experiment: wheat germ agglutinin binders on compound microarrays, profiling panel, artefact control for SMM control-protein annotation, biochemical, small-molecule microarray, 635/667 nm fluorescence (AID 1140).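 Note: score merges 667 nm feature emission with signal to noise over triplicate slides.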 The note with it: WGA-A647 binding, 635 nm fluorescence, higher = more signal.
Experiment [9] deals with Luciferin 4-monooxygenase (Photinus pyralis) (UniProt P08659). Description: firefly luciferase enzyme inhibitors, primary screen, biochemical, luminescence, purified enzyme, 2006 set (AID 1141).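 Note: cell-free assay with purified firefly luciferase at 100 ng per well in PBS; test concentration not given here.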 The note with it: SteadyGlo luminescence, 30 min, higher = more signal, called active from +8 up or from −8 down.
Luciferin 4-monooxygenase (Photinus pyralis), sequence (P08659 whole entry, looked up): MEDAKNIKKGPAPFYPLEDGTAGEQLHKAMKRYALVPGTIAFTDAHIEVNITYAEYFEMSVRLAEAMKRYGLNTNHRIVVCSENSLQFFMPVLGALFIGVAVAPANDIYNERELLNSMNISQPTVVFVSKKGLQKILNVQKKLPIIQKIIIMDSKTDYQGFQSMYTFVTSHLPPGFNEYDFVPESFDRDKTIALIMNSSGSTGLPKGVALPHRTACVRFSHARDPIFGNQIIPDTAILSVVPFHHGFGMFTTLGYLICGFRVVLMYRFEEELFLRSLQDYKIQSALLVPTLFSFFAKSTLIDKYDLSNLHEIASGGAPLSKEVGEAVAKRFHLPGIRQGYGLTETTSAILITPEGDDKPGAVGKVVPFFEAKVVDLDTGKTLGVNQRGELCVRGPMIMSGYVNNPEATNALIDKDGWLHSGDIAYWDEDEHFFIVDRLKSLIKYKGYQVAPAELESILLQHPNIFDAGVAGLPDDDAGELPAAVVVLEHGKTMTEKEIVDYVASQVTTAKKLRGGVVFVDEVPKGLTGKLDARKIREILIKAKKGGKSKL
In experiment [10] the test system is Wnt5a (protein binding on small-molecule microarray). Nature of the experiment: Wnt5a binders on small-molecule microarray, primary screen, biophysical, 635/667 nm fluorescence (AID 1142).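 Note: fluorescence read at 667 nm with signal to noise per printed feature.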 The note with it: 635 nm fluorescence, higher = more signal.
Experiment [11] is described as follows: cell viability in Huh7 cells, primary screen, cytotoxicity control for HCV replication inhibitor project, CellTiter-Glo luminescence, basal, 48 h (AID 1143).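 Note: Huh7 hepatoma cells carrying a hepatitis C replication reporter with no stimulus; test concentration not given here.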 The note with it: Huh7 HCV replicon, higher = more signal, called active from +8 up or from −8 down. (In general: In ATP-based viability assays light output follows the ATP content of the culture.)
Experiment [12] can be described thus: P. aeruginosa biofilm formation inhibitors, primary screen, PAO1 strain, BacTiter-Glo luminescence, LB-PBS (AID 1144). The note with it: 12 h, higher = more signal.
Experiment [13] can be described thus: CREB reporter modulators without forskolin, primary screen, cell-based, PC12, CRE-LacZ reporter, unstimulated (AID 1145). The note with it: no forskolin, luminescence, 4.5 h, higher = more signal, called active from +8 up or from −8 down.
Experiment [14] can be described thus: CREB reporter modulators under forskolin, primary screen, cell-based, PC12, CRE-LacZ reporter, forskolin-stimulated (AID 1146).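 Note: PC12 cells with 6xCRE LacZ reporter stimulated by forskolin 10 µM; beta-galactosidase reporter signal reflecting CREB driven transcription.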 The note with it: luminescence, 4.5 h, higher = more signal, called active from +8 up or from −8 down.
In experiment [15] the target is Streptavidin (Streptomyces avidinii) (UniProt P22629). Nature of the experiment: streptavidin binders on small-molecule microarray, primary screen, artefact control for SMM compound annotation, biophysical, 635/667 nm fluorescence (AID 1147).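 Note: signal reflects streptavidin binding to arrayed compounds as a control protein.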 The note with it: streptavidin binding, higher = more signal.
Streptavidin (Streptomyces avidinii), sequence (P22629 whole entry, looked up): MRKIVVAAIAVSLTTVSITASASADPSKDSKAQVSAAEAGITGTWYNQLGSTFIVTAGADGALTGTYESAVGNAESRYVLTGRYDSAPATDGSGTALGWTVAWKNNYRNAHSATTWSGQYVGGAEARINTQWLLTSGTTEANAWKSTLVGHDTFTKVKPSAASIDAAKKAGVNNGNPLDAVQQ
The nature of experiment [16]: small-molecule binders of probe aInhba, primary screen, biochemical, small-molecule microarray, 635/667 nm fluorescence (AID 1148).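 Note: score merges 667nm spot fluorescence with signal-to-noise for antibody binding to printed compounds.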 The note with it: higher = more signal.
Experiment [17] addresses Torsin-1A (Homo sapiens) (UniProt O14656). Description: torsin A binders from cell lysate, primary screen, small-molecule microarray, wild-type, 635/667 nm (AID 1149). The note with it: COS7 hTOR1A-WT lysate, 635 nm fluorescence, higher = more signal.
Experiment [18] shares this target. Description: small-molecule binders of mutant TOR1A in lysate, primary screen, cell lysate, small-molecule microarray, COS7 lysate, 635/667 nm fluorescence (AID 1150).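 Note: score pools 667 nm emission and signal to noise measuring lysate protein binding.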 The note with it: COS7 hTOR1A mutant lysate, 635 nm fluorescence, higher = more signal.
In experiment [19] the test system is Sonic hedgehog protein (Shh). Description: small-molecule binders of Shh protein, primary screen, biochemical, small-molecule microarray, 635/667 nm fluorescence (AID 1151).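 Note: Shh protein binding to compounds spotted on small-molecule microarray slides; score combines spot fluorescence intensity with signal-to-noise across triplicate slides.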 The note with it: small-molecule microarray binding, 635 nm fluorescence; higher = more signal.

Structures are written as SMILES. Activity calls are given as the source filed them. Unless noted, the rule behind the calls is not given here.

Fibroblast growth factor 2 (Homo sapiens), sequence (P09038 whole entry, looked up): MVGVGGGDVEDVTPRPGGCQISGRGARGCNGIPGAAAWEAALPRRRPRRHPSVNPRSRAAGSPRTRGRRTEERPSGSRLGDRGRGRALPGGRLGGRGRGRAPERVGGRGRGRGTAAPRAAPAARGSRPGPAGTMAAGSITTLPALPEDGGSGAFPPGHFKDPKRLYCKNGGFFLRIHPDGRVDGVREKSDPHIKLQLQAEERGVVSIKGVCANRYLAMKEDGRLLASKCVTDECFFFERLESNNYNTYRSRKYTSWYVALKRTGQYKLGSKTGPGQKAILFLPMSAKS
Focal adhesion kinase 1 (Homo sapiens), sequence (Q05397 whole entry, looked up): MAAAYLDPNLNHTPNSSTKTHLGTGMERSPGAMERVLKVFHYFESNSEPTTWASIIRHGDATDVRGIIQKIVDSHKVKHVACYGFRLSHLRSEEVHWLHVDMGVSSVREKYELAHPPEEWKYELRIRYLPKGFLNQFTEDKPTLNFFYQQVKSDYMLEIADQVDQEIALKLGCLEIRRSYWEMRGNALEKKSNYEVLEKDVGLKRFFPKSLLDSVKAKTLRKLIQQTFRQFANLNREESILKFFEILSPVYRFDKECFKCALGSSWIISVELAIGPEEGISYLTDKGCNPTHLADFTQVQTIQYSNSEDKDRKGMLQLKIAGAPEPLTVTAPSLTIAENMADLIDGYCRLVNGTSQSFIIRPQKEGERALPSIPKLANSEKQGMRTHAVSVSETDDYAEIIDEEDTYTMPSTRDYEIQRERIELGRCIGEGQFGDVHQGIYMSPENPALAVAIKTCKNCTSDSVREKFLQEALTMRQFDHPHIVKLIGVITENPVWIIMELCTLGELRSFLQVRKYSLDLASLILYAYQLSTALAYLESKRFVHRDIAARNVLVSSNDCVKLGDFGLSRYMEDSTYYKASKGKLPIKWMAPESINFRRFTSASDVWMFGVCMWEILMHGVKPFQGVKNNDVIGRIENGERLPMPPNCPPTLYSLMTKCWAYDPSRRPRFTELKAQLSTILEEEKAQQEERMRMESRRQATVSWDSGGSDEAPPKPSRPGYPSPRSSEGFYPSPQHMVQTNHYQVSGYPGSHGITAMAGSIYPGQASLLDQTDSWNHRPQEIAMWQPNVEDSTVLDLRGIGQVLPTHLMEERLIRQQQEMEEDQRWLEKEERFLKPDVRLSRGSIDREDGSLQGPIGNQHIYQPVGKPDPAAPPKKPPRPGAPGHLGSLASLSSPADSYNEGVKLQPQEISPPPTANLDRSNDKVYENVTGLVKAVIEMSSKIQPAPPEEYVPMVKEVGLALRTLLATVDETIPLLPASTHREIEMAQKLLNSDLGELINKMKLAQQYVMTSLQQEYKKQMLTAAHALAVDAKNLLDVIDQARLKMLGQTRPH
Torsin-1A (Homo sapiens), sequence (O14656 whole entry, looked up): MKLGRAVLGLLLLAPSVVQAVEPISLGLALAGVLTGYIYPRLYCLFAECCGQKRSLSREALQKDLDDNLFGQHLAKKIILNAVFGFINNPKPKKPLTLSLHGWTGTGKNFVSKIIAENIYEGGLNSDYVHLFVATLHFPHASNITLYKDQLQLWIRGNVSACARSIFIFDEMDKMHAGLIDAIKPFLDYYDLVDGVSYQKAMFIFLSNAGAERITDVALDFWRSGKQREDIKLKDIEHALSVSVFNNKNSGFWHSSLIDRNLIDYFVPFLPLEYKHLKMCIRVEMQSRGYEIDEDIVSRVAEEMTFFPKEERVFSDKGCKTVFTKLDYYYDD

As to `CC(C)C[C@@H]1NC(=O)[C@@H]2C[C@H](C(=O)NCCCCN(C)C)[C@H](c3ccc(O)cc3)N2C1=O`, the composite z-score in experiment [1] was 2.74; in experiment [2], -0.494; in [3], -0.462; in experiment [4], -0.838; in experiment [5] it was -0.21; in experiment [6] it was -0.0947. Also, the composite z-score in the experiment on Lefty1 was -0.477; in experiment [8], -0.153; in experiment [10] it was -0.341; in [15], -0.466; in experiment [16] it was -0.0624; with Torsin-1A (Homo sapiens) [17], 0.0266. The figures for the composite z-score (with Torsin-1A (Homo sapiens) [18]; in experiment [19]) were -0.271 and 0.273, respectively. Moreover, the z-score in [7] was -0.273; in experiment [9] it was 0.36 (inactive); in experiment [11], 0.446 (inactive); in experiment [12], -0.0311 (inactive); in [13] it was -0.532 (inactive); in [14] it was -0.0914 (inactive).
On to `C=CCN1C(=O)[C@]2(COC(c3ccc(OCCCO)cc3)=N2)Cc2ccccc21`, for which the composite z-score is 3.08 in experiment [1]; 1.15 in experiment [2]; 0.0652 in experiment [3]; 0.885 in experiment [4]; 1.08 in experiment [5]; 1.08 in experiment [6]. Also, the composite z-score is -0.14 with Lefty1; -0.0492 in [8]; 0.258 in experiment [10]; -0.554 in experiment [15]; 0.167 in experiment [16]; 0.689 with Torsin-1A (Homo sapiens) [17]. Besides, the composite z-score with Torsin-1A (Homo sapiens) [18] was 0.277; in experiment [19] it was 0.169. Moreover, the z-score in [7] is 0.604; in [9] it was -3.52 (inactive); in experiment [11] it was -3.34 (inactive); in [12] it was -1.18 (inactive); in experiment [13] it was 1.8 (inactive); in [14], -1.3 (inactive).
As to `CCCCN1CC=CC23O[C@@H]4/C=C\CCCOC(=O)C4[C@H]2C(=O)N(C(C)CO)[C@@H]3C1=O` (stereo not given in full), the composite z-score is -1.02 in experiment [1]; -0.582 in experiment [2]; -0.56 in experiment [3]; 0.347 in [4]; -0.446 in [5]; -0.38 in [6]. The composite z-score is -0.291 in the experiment on Lefty1; -0.362 in [8]; -0.286 in [10]; -0.559 in experiment [15]; -0.05 in experiment [16]; -0.534 in the experiment with Torsin-1A (Homo sapiens) [17]. Further, the composite z-score with Torsin-1A (Homo sapiens) [18] was -0.804; in experiment [19], 0.732. Also, the z-score is 0.532 in [7]; -0.315 (inactive) in experiment [9]; 0.33 (inactive) in experiment [11]; -1.35 (inactive) in experiment [12]; -0.907 (inactive) in experiment [13]; -0.679 (inactive) in experiment [14].
With `CC(C)N1C(=O)c2ccccc2[C@](C)(C(=O)NC2CC2)[C@@H]1c1ccc(CO)cc1`, the composite z-score in experiment [1] was 1.58; in experiment [2], 0.875; in experiment [3], -0.118; in [4], 0.803; in experiment [5], 1.12; in [6] it was 0.507. Further, the composite z-score is 0.0517 in the experiment with Lefty1; 0.497 in [8]; 0.204 in experiment [10]; -0.166 in experiment [15]; -0.2 in experiment [16]; 1.11 in the experiment with Torsin-1A (Homo sapiens) [17]. For the same compound, the values for the composite z-score (in the experiment with Torsin-1A (Homo sapiens) [18]; in [19]) were 0.74 and 0.889, respectively. Besides, the z-score is 0.378 in [7]; 1.34 (inactive) in experiment [9]; -0.997 (inactive) in [11]; -0.723 (inactive) in experiment [12]; 0.118 (inactive) in experiment [13]; 0.957 (inactive) in experiment [14].
Turning to `Cc1ccc(S[C@]2(C(=O)NCCCN(C)C)CC(=O)N(C(C)C)[C@@H]2c2ccc(CO)cc2I)cc1`, the composite z-score was -0.537 in [1]; -0.393 in [2]; 0.225 in experiment [3]; -0.952 in experiment [4]; 0.296 in experiment [5]; -1.01 in experiment [6]. Besides, the composite z-score was 0.0228 with Lefty1; -0.19 in experiment [8]; -0.331 in experiment [10]; -0.199 in experiment [15]; -0.0986 in experiment [16]; -1.59 with Torsin-1A (Homo sapiens) [17]. Besides, the composite z-score was -0.729 in the experiment with Torsin-1A (Homo sapiens) [18] and 0.0632 in experiment [19]. For the same compound, the z-score in experiment [7] is 1.97; in [9] it was 0.216 (inactive); in [11], -2.21 (inactive); in [12], -0.985 (inactive); in [13] it was -0.114 (inactive); in experiment [14], 0.561 (inactive).
